Results on 90 molecules are retold here after PubChem BioAssay AID2717 (Broad Institute, 2010).

In general, inhibition refers to the relative decrease from the control value, in per cent.

Hit rate of the full screen: of about 300,000 compounds, about 3,200 (1.1%) were called active. The entries come from a sample that favours actives as a whole. Unmarked numbers belong to inactive results. No stated cut-off is given here; in the data, active means inhibition above about 75%; inconclusive means no clear call, values can overlap the other calls; inactive means below that; tested in HMLE shEcad cells.

The experiment can be described thus: cancer stem cell viability inhibitors, primary screen, luminescence (AID 2717). Conditions: cancer stem cell-like cells viability, at 7.5 µM, hits give high values.
Regarding `O=C(OCC(=O)N1CCCCC1)c1ccc(OC(F)(F)F)cc1`, the inhibition was -0.262%.
On to `C=CC[C@H](CC(=O)OC(C)(C)C)C(=O)OC[C@H]1CCCN1C(=O)[C@H](CC=C)CC(=O)N(CCO)Cc1ccccc1`, for which the inhibition was 4.1%.
Consider `CN(c1ccccc1)S(=O)(=O)c1cc(C(=O)N2CCN(c3ncccn3)CC2)ccc1Cl`, for which the inhibition was 3.3%.
As for `Cc1oc2c(F)c(F)c(F)c(F)c2c1S(=O)(=O)Nc1cccc(C(F)(F)F)c1`, the figure is 97.3% (active); as for `Cc1ccc(NS(=O)(=O)c2ccc(C(C)C)cc2)cc1S(=O)(=O)N1CCOCC1`, -16.7%.
As for `COc1ccc(CCNc2nc3ccc(C)cc3n3cnnc23)cc1OC`, the figure is -23.4%; as for `O=C(N=C1SC2CS(=O)(=O)CC2N1c1ccccc1)c1ccccc1` (stereo not given), -9.26%.
As for `O=S(=O)(Nc1ccc(O)c2ccccc12)c1ccc(OC(F)(F)F)cc1`, the figure is 106% (active); as for `COc1cc(OC)cc(-c2c(C#Cc3ccsc3)c3cc(-c4ccc(OC)cc4F)ccc3n2C)c1`, 0.462%; as for `O=C1c2ccccc2C(=O)N1CCC#Cc1ccc2cc(C3(O)CCCCC3)oc(=O)c2c1`, 4.37%.
Regarding `O=C(COCc1cc(-c2ccc3c(c2)OCO3)on1)N1CCN(c2cccc(Cl)c2)CC1`, the inhibition was 36.2%.
For `O=S(=O)([N-]c1nc2ccccc2nc1-[n+]1ccc(Cc2ccccc2)cc1)c1ccc(Br)s1`, the inhibition is 98.5% (active).
Turning to `CSCCC1NC(=O)N(CC(=O)Nc2cccc(S(=O)(=O)N3CCCCCC3)c2)C1=O` (stereo not given), the inhibition was -15.7%.
As for `O=S(=O)(c1ccccc1)c1nc(-c2ccccc2)oc1NCCCN1CCOCC1`, the figure is -5.33%; as for `CC1(c2ccccc2)NC(=O)N(CC(=O)N2CC(=O)Nc3ccccc32)C1=O` (stereo not given), -24.5%.
As for `CCOC(=O)C1CCN(C(=O)CN2C(=O)NC(C)(c3ccc4cc(OC)ccc4c3)C2=O)CC1` (stereo not given), the figure is -9.85%; as for `CC(=O)Oc1ccccc1C(=O)Nc1ncc([N+](=O)[O-])s1`, 76.2% (active); as for `CC(OC(=O)c1cc2ccccc2[nH]1)C(=O)N(C)c1ccccc1` (stereo not given), -15.8%.
For `CCC1(CC)Cc2ccccc2-c2nc3ccccc3c(=O)n21`, the inhibition was 1.88%.
Regarding `O=C(CSc1ncnc2sccc12)NC1CCS(=O)(=O)C1` (stereo not given), the inhibition was -16.5%.
As for `N#Cc1c(-c2ccccc2)nc(SCc2cccc(C(F)(F)F)c2)[nH]c1=O`, the figure is 105% (active); as for `Clc1cccc(N=C2NN=C(c3ccc4c(c3)OCCO4)CS2)c1`, 17.2%; as for `CCCCn1c(CN2CCN(CCO)CC2)nc2ccccc21`, -13.9%.
The result for `CC1CN(C(=O)c2ccc([N+](=O)[O-])s2)CC(C)O1` (stereo not given) reads 0.926%; that for `O=C(c1cnccn1)N1CCN(S(=O)(=O)c2cccc(Cl)c2)CC1`, -17.3%.
The result for `CCC[C@H]1CCCC/C=C\CCCC(=O)OCCN1C(=O)OC(C)(C)C` reads -20.7%; that for `N#Cc1c(NC(=O)CCCN2C(=O)c3ccccc3C2=O)oc(-c2ccccc2)c1-c1ccccc1`, -2.49%; that for `COC(=O)C1=C(C)N(Cc2ccccc2)C(=NCCCOC(C)C)N[C@H]1c1ccccc1`, 0.115%.
In the case of `Cc1ccc(C)c(NC(=S)NNC(=O)c2csc(C)c2)c1`, the inhibition was 3.04%.
The result for `Cc1cccc(C(=O)OCC(=O)NC(C)C2CC3CCC2C3)c1O` (stereo not given) reads -4.77%.
The result for `COc1ccc(Oc2c(Cl)cnn(-c3ccccc3)c2=O)cc1` reads 22%; that for `COc1ccccc1C(=O)COC(=O)COc1ccc(C#N)cc1`, 2.49%; that for `O=[N+]([O-])c1c(NCCO)cc(Sc2nc3ccccc3s2)c2nonc12`, 78.7% (active).
Take `COc1ccc2sc(-c3ccc(S(C)(=O)=O)cc3)c(C#Cc3cncn3C)c2c1`: the inhibition is 45.5%.
As for `CC(C)(c1ccccc1)c1ccc(OCCN2CCCC2)cc1`, the figure is 91.2% (active); as for `CCc1ccc(-c2nn(-c3ccccc3)cc2CSC(=N)N)cc1`, 118% (active); as for `CN1CCN(C(=O)c2ccc(-c3ccc(Br)cc3)o2)CC1`, 44%.
As for `CN(C)CCNC(=O)c1[nH]nc2c1CCc1ccccc1-2`, the figure is -15.5%; as for `O=C(CC1SCCNC1=O)Nc1ccc(Cl)c(Cl)c1` (stereo not given), -15.9%; as for `CC(Sc1ccccc1F)C(=O)Nc1cccc(S(=O)(=O)N2CCOCC2)c1` (stereo not given), -6.48%.
As for `CCn1c(=N)n(CC(=O)c2cccc(OC)c2)c2ccccc21`, the figure is -13.1%; as for `O=C(Nc1cccc(S(=O)(=O)NC2=NCCC2)c1)c1ccc(F)cc1F`, 17.5%; as for `NC(=O)NC(=O)CSc1nc2cc([N+](=O)[O-])ccc2n1-c1cccc(C(F)(F)F)c1`, 84.3% (active).
Consider `Cc1cc(C)c(S(=O)(=O)N2CCC(C(=O)OCc3c(C)noc3C)CC2)c(C)c1`, for which the inhibition is 1.55%.
With `CCCC(=O)Nc1ccc(C(=O)N/N=C/c2ccc[nH]2)cc1`, the inhibition was 110% (active).
The result for `CC1CCCCC12NC(=O)N(CC(=O)OCc1c(F)cccc1Cl)C2=O` (stereo not given) reads -8.77%.
As for `O=C(COC(=O)c1c2c(nc3ccccc13)/C(=C\c1cccs1)CCC2)Nc1ccccc1Cl`, the figure is 73.5%; as for `CCOC(=O)N1CCN(C(=O)c2ccc(S(=O)(=O)Nc3cccc(C(F)(F)F)c3)cc2)CC1`, 8.22%.
The result for `O=C(COC(=O)c1cc[n+]([O-])cc1)Nc1ccc(Cl)c(C(F)(F)F)c1` reads 13.8%.
In the case of `COc1cc([N+](=O)[O-])ccc1NC(=O)COC(=O)CCOc1ccc(C)cc1`, the inhibition was 18.1%.
The result for `CC(=O)Nc1ccc(SC[C@H](Cc2ccccc2)N2CC[C@@H](C)CCC2=O)cc1` reads 1.36%; that for `Cc1ccc(C)c(NC(=O)CN(C)C(=O)COc2ccc3ccccc3c2)c1`, -11.2%.
Consider `CCOC(=O)[C@H]1[C@H]2COc3ccccc3[C@@H]2N2C(=O)CN(Cc3ccccc3)C(=O)[C@@]12C`, for which the inhibition is -9.72%.
`CC(=O)N(C1=C(Cl)C(=O)c2ccccc2C1=O)c1ccc(C(=O)O)cc1`: the inhibition was 102% (active).
As for `COc1cc(OC)c(C(=O)NNC(=O)c2ccccc2-n2cccc2)cc1OC`, the inhibition is 17.7%.
The result for `Cc1ccc(C)c(S(=O)(=O)N2CCN(c3ncnc4sccc34)CC2)c1` reads 101% (active); that for `COc1ccc(Cc2nc(-c3ccccn3)no2)cc1OC`, -15.9%; that for `CC(C)c1ccccc1OCC(O)CN(CC(O)COc1cccc2ccccc12)C(C)C` (stereo not given), 102% (active).
In the case of `CCCCOc1ccc(C(=O)NCC(=O)OCC(=O)c2c(N)n(C)c(=O)n(C)c2=O)cc1`, the inhibition was 11.8%.
As for `Cc1ccc(SCc2c(C(=O)N/N=C/c3cccnc3)nnn2-c2nonc2N)cc1`, the figure is 1.7%; as for `COc1cc(OC)cc(-c2cc3ccc(F)cc3cn2)c1`, 47%.
The result for `COc1ccccc1NC(=O)/C=C/C(=O)O` reads 0.627%; that for `Cc1nc2ccccc2nc1N/N=C/c1ccc(O)cc1O`, 63.2%.
As for `Cc1ccc(S(=O)(=O)N2CCCCC2)cc1NC(=O)CCNC(=O)c1ccccc1`, the figure is -6.19%; as for `CC(=O)c1ccc(NC(=O)CSc2nc3ccccc3c(=O)n2CCCN2CCOCC2)cc1`, -2.25%.
`Cc1ccc(-c2csc(NC3OC(=O)c4ccccc43)n2)cc1` (stereo not given): the inhibition was -24.8%.
As for `O=C(CNC(=O)c1n[nH]c2ccccc12)Nc1cc(Cl)ccc1Cl`, the figure is 5.44%; as for `O=C(/C(=C/c1cccc(Cl)c1)c1nc2ccccc2[nH]1)c1ccccc1`, 79.9% (active).
As for `O=C(CCCOc1ccccc1)NNC(=O)c1ccc(Cl)cc1`, the figure is -7.46%.
As to `COc1ccc(C=Nc2cccc3ncccc23)cc1`, the inhibition is -1.64%.
The result for `CCOC(=O)CSC1=C(C#N)C(c2sccc2C)CC(=O)N1` (stereo not given) reads 78.4% (active); that for `CNC[C@@H]1Oc2c(NS(C)(=O)=O)cccc2C(=O)N([C@@H](C)CO)C[C@H]1C`, -11.8%; that for `C[C@H](CO)N1C[C@H](C)[C@@H](CN(C)S(=O)(=O)c2ccc(F)cc2)Oc2c(NC(=O)Nc3ccccc3)cccc2C1=O`, -11.6%.
The result for `CC(=O)C1C(c2ccc(Cl)cc2)NC(=O)NC1(O)C(F)(F)F` (stereo not given) reads -6.38%; that for `COc1cc(OC)cc(-c2nnc(N(C)C(=O)c3ccncc3)s2)c1`, -13.2%.
As for `CCCC(=O)Nc1nc2ccc(NC(=O)c3cccnc3)cc2s1`, the figure is 47.6%.
On to `CN(CCc1ccccc1)C(=O)c1cccc(NC(=O)Cc2ccc([N+](=O)[O-])cc2)c1`, for which the inhibition is -6.88%.
As to `CN(CC(=O)Nc1ccc(OC(F)F)cc1)S(=O)(=O)/C=C/c1ccccc1`, the inhibition was 7.09%.
The result for `Cc1csc(=O)n1CC(=O)Nc1ccc(S(C)(=O)=O)cc1` reads -16.8%; that for `CCOC(=O)/C(=C\c1ccc([N+](=O)[O-])cc1)C(=O)c1cc(C(C)=O)c(Nc2ccccc2)s1`, 88.4% (active); that for `Oc1ccc(CN2CCN(c3ncccn3)CC2)cc1`, -8.35%.
The result for `O=C(NCCc1ccccc1)C1CCN(S(=O)(=O)c2ccc(Br)s2)CC1` reads -3.18%; that for `Cc1ccc(NC(=O)C2CC2)cc1S(=O)(=O)N1CCOCC1`, -16%.
As to `COc1cccc(/C=N/Nc2cc(C)nc(-c3ccccc3O)n2)c1O`, the inhibition is 12.2%.
The result for `COc1ccc(NC(=O)CNc2cc(S(=O)(=O)N3CCOCC3)ccc2N2CCOCC2)c(OC)c1` reads 6.36%.
The result for `COc1ccc(S(=O)(=O)NC(C)C(=O)Nc2cccc([N+](=O)[O-])c2)cc1` (stereo not given) reads -2.67%.
`Cc1cccc(-c2nc(Nc3ccc(O)cc3)c3ccccc3n2)c1`: the inhibition is 94% (active).
The result for `O=C(NC1C2CC3CC(C2)CC1C3)c1ccc(N2CCNCC2)c([N+](=O)[O-])c1` (stereo not given) reads 52.3%; that for `O=C(O)CC1=C(Nc2ccccc2)C(=O)N(c2ccccc2)C1c1ccc(Cl)cc1` (stereo not given), 9.27%; that for `O=C(CCNC(=O)c1ccc(Cl)cc1)NC1CCCc2ccccc21` (stereo not given), 27%.
